Experimental data reported in PubChem BioAssay (NCATS).
Results filed as inconclusive are left out. Activity calls are given as the source filed them. Unless noted, calls follow the shape of the dose curve; as a rule, active = well fitted curve in the direction sought with a large enough effect; inconclusive = small, poorly fitted or top-dose-only effect, or another doubt; inactive = no such curve, though single readings can be large; an effect the other way counts as inactive or inconclusive.

Assays:
[1] = target: Ubiquitin carboxyl-terminal hydrolase 1 (Homo sapiens) (UniProt O94782); test: Inhibitors of USP1/UAF1: Pilot qHTS (AID 504865);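 also: rhodamine fluorescence freed from ubiquitin-rhodamine substrate followed over time; top concentration of the series differs between compounds; nearly all actives have a fitted effect of over 35% in size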
Sequence of Ubiquitin carboxyl-terminal hydrolase 1 (Homo sapiens) (O94782 whole entry, looked up): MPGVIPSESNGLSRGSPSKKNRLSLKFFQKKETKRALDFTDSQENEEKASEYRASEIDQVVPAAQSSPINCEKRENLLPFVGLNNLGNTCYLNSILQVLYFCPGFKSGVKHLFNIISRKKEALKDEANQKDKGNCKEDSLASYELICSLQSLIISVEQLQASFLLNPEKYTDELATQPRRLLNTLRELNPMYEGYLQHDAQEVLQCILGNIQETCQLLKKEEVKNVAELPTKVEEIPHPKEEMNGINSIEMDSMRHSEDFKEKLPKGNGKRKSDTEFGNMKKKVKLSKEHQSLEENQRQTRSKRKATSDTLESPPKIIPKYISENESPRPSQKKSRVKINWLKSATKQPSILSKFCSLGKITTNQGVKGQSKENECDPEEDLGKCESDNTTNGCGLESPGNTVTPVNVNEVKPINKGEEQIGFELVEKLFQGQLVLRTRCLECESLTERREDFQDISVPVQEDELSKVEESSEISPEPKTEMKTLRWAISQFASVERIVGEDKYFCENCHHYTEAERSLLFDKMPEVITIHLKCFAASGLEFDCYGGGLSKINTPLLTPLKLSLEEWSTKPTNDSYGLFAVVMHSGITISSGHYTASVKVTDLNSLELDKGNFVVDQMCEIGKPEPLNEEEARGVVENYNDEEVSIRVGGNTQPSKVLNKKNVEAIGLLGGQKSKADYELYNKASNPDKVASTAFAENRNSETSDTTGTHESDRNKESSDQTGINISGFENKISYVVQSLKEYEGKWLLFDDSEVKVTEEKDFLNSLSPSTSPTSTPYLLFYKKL
Procedure, shortened: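 Kinetic fluorescence assay: 1nM USP1/UAF1, 15 min compound preincubation, then 150nM Ub-Rho; 480/540 nm.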

[2] = target: Luciferin 4-monooxygenase (Photinus pyralis) (UniProt P08659); test: Biochemical firefly luciferase enzyme assay for NPC (AID 624030);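 also: purified P. pyralis luciferase at 10 nM with luciferin and ATP substrate; nearly all actives have a fitted effect of over 70% in size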
Sequence of Luciferin 4-monooxygenase (Photinus pyralis) (P08659 whole entry, looked up): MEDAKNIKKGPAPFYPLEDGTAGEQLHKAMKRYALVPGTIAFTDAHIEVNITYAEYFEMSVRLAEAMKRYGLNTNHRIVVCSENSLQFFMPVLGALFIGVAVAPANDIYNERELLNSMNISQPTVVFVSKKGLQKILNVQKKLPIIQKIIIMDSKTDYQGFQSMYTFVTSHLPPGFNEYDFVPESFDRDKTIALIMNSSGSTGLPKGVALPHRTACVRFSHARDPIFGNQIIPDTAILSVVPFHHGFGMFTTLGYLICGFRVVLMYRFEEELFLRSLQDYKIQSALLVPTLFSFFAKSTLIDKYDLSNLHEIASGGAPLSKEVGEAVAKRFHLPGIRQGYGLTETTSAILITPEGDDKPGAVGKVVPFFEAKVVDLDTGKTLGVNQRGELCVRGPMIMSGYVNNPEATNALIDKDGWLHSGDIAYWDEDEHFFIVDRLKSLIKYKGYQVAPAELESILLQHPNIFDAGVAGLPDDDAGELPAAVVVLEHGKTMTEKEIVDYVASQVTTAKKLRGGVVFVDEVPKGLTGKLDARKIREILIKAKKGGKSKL
Procedure, shortened: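 Direct inhibition of firefly luciferase enzyme (10 nM final, 50 mM Tris Acetate) assessed by luminescence within 5 minutes. Percent activity scaled between DMSO and PTC124 positive control, with concentration-effect curves classified by fit quality and response.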

[3] = S16 Schwann cell viability assay (CellTiter-Glo assay) (AID 624031);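 also: cellular ATP luminescence as a viability measure; nearly all actives have a fitted effect of over 70% in size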
Procedure, shortened: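 Untransfected S16 rat Schwann cells; compound 24 h, 37 °C/5% CO2; CellTiter-Glo ATP luminescence. % activity vs no-cell wells and DMSO controls (0%); concentration-effect curves classed by r2, response magnitude, activity.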

[4] = S16 Schwann cell PMP22 intronic element firefly luciferase assay (AID 624032); also: nearly all actives have a fitted effect of over 30% in size
Procedure, shortened: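 Luciferase reporter of PMP22 intronic-element expression in stably transfected S16 rat Schwann cells, read by ONE-Glo luminescence after 24 h compound exposure at 37 C. Activity scaled between DMSO (0%) and positive-control PTC124; concentration-effect curves quality-classified.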

[5] = S16 Schwann cell PMP22 intronic element beta-lactamase assay (AID 624044; calls by dose curve; also: nearly all actives have a fitted effect of over 15% in size)
Procedure, shortened: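 Rat S16 Schwann cells with beta-Lac driven by a PMP22 intronic element, compound-treated 24 h at 37 °C. LiveBLAzer FRET B/G read: 460 nm normalized to potassium clavulanate vs DMSO; 535 nm FRET as viability; concentration-effect curves classified.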

3D7 = test: qHTS profiling for inhibitors of Plasmodium falciparum proliferation (AID 504749); also: nearly all actives have a fitted effect of over 60% in size; also: potency is read from the fitted curve at half-maximal effect; conditions: P. falciparum in erythrocytes, SYBR Green DNA, 72 h; series mostly up to 28.7 µM
Procedure, shortened: (§1)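 Infected RBCs, 0.3% parasitemia/2.5% Hct final; cpd 72 h, 37 C, 5% CO2; lysis buffer with saponin/triton/SYBR Green I, o/n RT dark; FI 485/535; norm. to artemisinin (0.29 uM) and DMSO.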

CP260 = test: as above; conditions: P. falciparum in erythrocytes, SYBR Green DNA, 72 h; series mostly up to 28.7 µM
Procedure, shortened: as §1

CP286 = test: as above; conditions: P. falciparum in erythrocytes, SYBR Green DNA, 72 h; series mostly up to 28.7 µM
Procedure, shortened: as §1

CP335 = test: as above; conditions: P. falciparum in erythrocytes, SYBR Green DNA, 72 h; series mostly up to 28.7 µM
Procedure, shortened: as §1

DIV14 = test: as above; conditions: P. falciparum in erythrocytes, SYBR Green DNA, 72 h; series mostly up to 28.7 µM
Procedure, shortened: as §1

Dd2 = test: as above; conditions: P. falciparum in erythrocytes, SYBR Green DNA, 72 h; series mostly up to 28.7 µM
Procedure, shortened: as §1

GB4 = test: as above; conditions: P. falciparum in erythrocytes, SYBR Green DNA, 72 h; series mostly up to 28.7 µM
Procedure, shortened: as §1

P94_40 = test: as above; conditions: P. falciparum in erythrocytes, SYBR Green DNA, 72 h; series mostly up to 28.7 µM
Procedure, shortened: as §1

[6] = target: Cytochrome P450 2C19 (Homo sapiens) (UniProt P33261); test: qHTS Assay for Inhibitors and Substrates of Cytochrome P450 2C19 (AID 899); also: potency is read from the fitted curve at half-maximal effect; nearly all actives have a fitted effect of over 60% in size
Sequence of Cytochrome P450 2C19 (Homo sapiens) (P33261 whole entry, looked up): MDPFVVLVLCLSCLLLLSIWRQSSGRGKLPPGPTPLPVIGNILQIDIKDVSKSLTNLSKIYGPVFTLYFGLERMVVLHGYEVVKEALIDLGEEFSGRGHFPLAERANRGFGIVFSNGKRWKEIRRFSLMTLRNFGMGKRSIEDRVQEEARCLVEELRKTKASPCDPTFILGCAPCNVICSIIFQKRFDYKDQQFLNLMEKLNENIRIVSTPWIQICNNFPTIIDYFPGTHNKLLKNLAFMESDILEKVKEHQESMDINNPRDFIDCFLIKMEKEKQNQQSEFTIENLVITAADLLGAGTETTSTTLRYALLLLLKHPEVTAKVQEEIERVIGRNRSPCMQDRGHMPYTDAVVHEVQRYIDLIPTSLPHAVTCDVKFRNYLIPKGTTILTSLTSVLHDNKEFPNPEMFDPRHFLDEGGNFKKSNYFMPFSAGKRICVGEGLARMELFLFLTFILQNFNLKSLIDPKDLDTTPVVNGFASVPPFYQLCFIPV
Procedure, shortened: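 Reactions contain 5nM enzyme, 10uM Luciferin-H EGE (KM) and 50mM KPO4; compound preincubates 10 min at 37C, NADPH regeneration starts turnover for 60 min. Luminescence after detection reagent gives activity.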

CP192 = test: qHTS profiling for inhibitors of Plasmodium falciparum proliferation (AID 504749); also: nearly all actives have a fitted effect of over 60% in size; also: potency is read from the fitted curve at half-maximal effect; conditions: P. falciparum in erythrocytes, SYBR Green DNA, 72 h; series mostly up to 28.7 µM
Procedure, shortened: as §1

CP194 = test: as above; conditions: P. falciparum in erythrocytes, SYBR Green DNA, 72 h; series mostly up to 28.7 µM
Procedure, shortened: as §1

CP203 = test: as above; conditions: P. falciparum in erythrocytes, SYBR Green DNA, 72 h; series mostly up to 28.7 µM
Procedure, shortened: as §1

CP247 = test: as above; conditions: P. falciparum in erythrocytes, SYBR Green DNA, 72 h; series mostly up to 28.7 µM
Procedure, shortened: as §1

DFO2036 = test: as above; conditions: P. falciparum in erythrocytes, SYBR Green DNA, 72 h; series mostly up to 28.7 µM
Procedure, shortened: as §1

PC49 = test: as above; conditions: P. falciparum in erythrocytes, SYBR Green DNA, 72 h; series mostly up to 28.7 µM
Procedure, shortened: as §1

Measured: Potency

CC(C)(C)c1ccc(CN2CCN([C@H](c3ccccc3)c3ccc(Cl)cc3)CC2)cc1
inactive: [1] | [2] | [3] | [4] | [5]
active: 3D7 6.31 µM | CP260 7.08 µM | CP286 4.47 µM | CP335 3.38 µM | DIV14 15.1 µM | Dd2 8.91 µM | GB4 15.1 µM | P94_40 7.94 µM

Oc1ccc(Cl)cc1Cc1cc(Cl)cc(Cc2cc(Cl)ccc2O)c1O
active: [6] 1.26 µM

C[C@H](CCC(=O)O)[C@H]1CC[C@@H]2[C@H]3[C@@H](C[C@@H](O)[C@]21C)[C@]1(C)CC[C@H](O)C[C@@H]1C[C@@H]3O
inactive: [1] | [2] | [3] | [4] | [5] | 3D7 | CP192 | CP194 | CP203 | CP247 | CP260 | CP286 | CP335 | DFO2036 | DIV14 | Dd2 | PC49

O=C(O)[C@@H](O)[C@@H](O)[C@H](O)C(=O)CO
inactive: [1] | [2] | [3] | [4] | [5] | 3D7 | CP192 | CP194 | CP203 | CP247 | CP260 | CP286 | CP335 | DFO2036 | DIV14 | Dd2 | GB4 | P94_40 | PC49

CC(C)Cn1cnc2c(SCc3ccc(Cl)cc3Cl)nc(N)nc21
active: [6] 2 µM

CC(C)c1cc(C(F)(F)F)nc(NNc2nc(C(C)C)cc(C(F)(F)F)n2)n1
active: [6] 2.51 µM

COc1ccc2ccccc2c1/C=C\C(=O)c1ccccc1
active: [6] 0.316 µM

Cc1onc(-c2c(F)cccc2Cl)c1C(=O)N[C@@H]1C(=O)N2[C@H]1SC(C)(C)[C@H]2C(=O)O
inactive: [1] | [2] | [3] | [4] | [5] | 3D7 | CP192 | CP194 | CP203 | CP247 | CP260 | CP286 | DFO2036 | DIV14 | Dd2 | GB4 | P94_40 | PC49

CC1(C)S[C@@H]2[C@H](NC(=O)Cc3ccccc3)C(=O)N2[C@@H]1C(=O)O
inactive: [1] | [2] | [3] | [4] | [5] | 3D7 | CP192 | CP194 | CP203 | CP247 | CP260 | CP286 | CP335 | DFO2036 | DIV14 | Dd2 | GB4 | P94_40 | PC49
